{"source": "PubChem BioAssay (NCI)", "note": "About 79,000 compounds went through this panel and 15% of them were active in at least one assay; those are over-represented in the sample as a whole. Values without a mark were called inactive. Active and inactive are the calls of the source. No stated cut-off is given here; in the data, active means growth inhibition above about 70%; inactive means the rest."}
{"test": "NCI Yeast Anticancer Drug Screen. Data for the bub3 strain (AID 167)", "conditions": "S. cerevisiae bub3 mutant strain, at 50.0 µM, hits give high values", "description": "Growth inhibition of yeast strains with defined genetic alterations is measured as a screen for potential anti-cancer activity. Selected strains with alterations in DNA damage repair or cell cycle control were exposed to compounds and growth inhibition was measured relative to vehicle treated controls. The strain used in this assay is bub3"}
{"smiles": "O=C(O)COc1ccc(I)cc1I", "growth inhibition": "23.6%"}
{"smiles": "COc1ccc(C(C)=O)c(O)c1OC", "growth inhibition": "-3.1%"}
{"smiles": "Cc1ccc(C)c(NC(=O)Oc2ccc(Cl)cc2Cc2ccccc2)c1", "growth inhibition": "8.2%"}
{"smiles": "O=C1c2ccccc2C(c2ccccc2)C1c1ccccc1", "note": "(stereo not given)", "growth inhibition": "20.6%"}
{"smiles": "CCCOC(=O)Nc1cccc(Cl)c1", "growth inhibition": "-9.35%"}
{"smiles": "c1ccc2c(c1)C(=Nc1ccc(N=C3c4ccccc4-c4ccccc43)cc1)c1ccccc1-2", "growth inhibition": "-27.4%"}
{"smiles": "Nc1ccc(N)c(C(=O)O)c1", "growth inhibition": "-12.6%"}
{"smiles": "O=C(c1ccncc1)c1c(Cc2ccccc2)ccc2ccccc12", "growth inhibition": "5.45%"}
{"smiles": "CC(=O)CC1(O)C(=O)C(C(C)(C)C)=CC2(C(C)(C)C)OC12", "note": "(stereo not given)", "growth inhibition": "6.25%"}
{"smiles": "CC(CN1CCCC1)(Oc1ccccc1)C(=O)c1ccccc1", "note": "(stereo not given)", "growth inhibition": "10.1%"}
{"smiles": "O=C(O)C#Cc1ccc(Cl)cc1", "growth inhibition": "-24.4%"}
{"smiles": "O/N=C(\\CC(O)(C(F)(F)F)C(F)(F)F)c1cccs1", "growth inhibition": "75.8% (active)"}
{"smiles": "COc1cc(-c2cc(=O)c3c(O)c(OC)c(OC)cc3o2)ccc1O", "growth inhibition": "-36.6%"}
{"smiles": "CC(=O)N(C(C)=O)C1=C(c2ccccc2)C(=O)c2ccccc21", "growth inhibition": "-2.95%"}
{"smiles": "CC1=NOC(C)(O)/C1=N/O", "note": "(stereo not given)", "growth inhibition": "9.75%"}
{"smiles": "COC1(OC)CC2C(=O)N(Cc3ccccc3)C1C=C2S(=O)(=O)c1ccccc1", "note": "(stereo not given)", "growth inhibition": "1.55%"}
{"smiles": "CN(N=O)C(=O)NC(CCCCNC(=O)OCc1ccccc1)C(=O)OCc1ccccc1", "note": "(stereo not given)", "growth inhibition": "11.6%"}
{"smiles": "COc1ccc(OC)c(NC(=O)Nc2ccc(I)cc2)c1", "growth inhibition": "52.9%"}
{"smiles": "CC(=O)Oc1ccc(OC(C)=O)c2c(OC(C)=O)ccc(OC(C)=O)c12", "growth inhibition": "53.8%"}
{"smiles": "Cc1cc2c(=O)cc(-c3ccccc3Cl)oc2c(C(=O)O)c1C", "growth inhibition": "-2.75%"}
{"smiles": "O=C1NNCc2c1sc1ccccc21", "growth inhibition": "-11.7%"}
{"smiles": "COC(=O)c1c(-c2ccc3c(c2)OCO3)cn(C)c1C", "growth inhibition": "7.55%"}
{"smiles": "CC1=C(C(=O)OCCc2ccc([N+](=O)[O-])cc2)C(c2cccc([N+](=O)[O-])c2)C(C(=O)OC(C)C)=C(C)N1", "note": "(stereo not given)", "growth inhibition": "16.1%"}
{"smiles": "O=C(O)/C(=C\\c1ccncc1)c1cccc2ccccc12", "growth inhibition": "-32%"}
{"smiles": "O=c1nc(NCC23CC4CC(CC(C4)C2)C3)ccn1C1OC(CO)C(O)C1O", "note": "(stereo not given)", "growth inhibition": "-4.95%"}
{"smiles": "Cn1c2ccccc2c2c3ccc[n+](C)c3ccc21", "growth inhibition": "-0.1%"}
{"smiles": "Nc1c(Br)c(Br)cc2c1-c1ccc(Br)cc1C2", "growth inhibition": "7.9%"}
{"smiles": "CN/N=C(\\C(=O)Nc1ccc([N+](=O)[O-])cc1[N+](=O)[O-])C1NC(=O)NC1=O", "note": "(stereo not given)", "growth inhibition": "15.9%"}
{"smiles": "CCCCCCNCc1cc(CNCCCCCC)c(O)c(CNCCCCCC)c1", "growth inhibition": "1.4%"}
{"smiles": "O=C(NN1C(=O)CS(=O)(=O)C1c1ccccc1F)c1ccncc1", "note": "(stereo not given)", "growth inhibition": "-0.1%"}
{"smiles": "CCN(CC)/[N+]([O-])=N/O", "growth inhibition": "15.8%"}
{"smiles": "C[N+](C)(C)CBr", "growth inhibition": "4.75%"}
{"smiles": "CN/C=C(/OCc1ccccc1)c1ccc(O)c(O)c1", "growth inhibition": "-19.7%"}
{"smiles": "COc1ccc2c(c1)C1(C)CCCC(C)C1=CC2=O", "note": "(stereo not given)", "growth inhibition": "87.8% (active)"}
{"smiles": "OC(Cc1ccc2ccccc2n1)(C(F)(F)Cl)C(F)(F)Cl", "growth inhibition": "-4.45%"}
{"smiles": "COc1cc(C2OCCO2)ccc1O", "growth inhibition": "5.05%"}
{"smiles": "O=C1O/C(=C2/OC(=O)c3ccccc32)c2ccccc21", "growth inhibition": "14.5%"}
{"smiles": "CCNCC(=O)Nc1ccccc1C(=O)OCC", "growth inhibition": "8.6%"}
{"smiles": "CC(=O)c1cc2c(cc1C)CCCC2(C)C", "growth inhibition": "4.4%"}
{"smiles": "COc1cc2ccc1OCc1cccc(n1)COc1ccc(cc1OC)C=NCCNCCN=C2", "growth inhibition": "-17.3%"}
